{"source": "the supplement of paper PMC8728848", "binders": {"B1": {"name": "SLLPI (Mus musculus), Q9D9X8 (protein)", "chain": "MGICMSMYTQVLVPVDADGDHHILWSRFYERWGSCFNPCAGLVNCLPPHSSALYLCHRMEARSRAPRRQLCPPGITWLALAYLLSCLLASSKAKVFSRCELAKEMHDFGLDGYRGYNLADWVCLAYYTSGFNTNAVDHEADGSTNNGIFQISSRRWCRTLASNGPNLCRIYCTDLLNNDLKDSIVCAMKIVQEPLGLGYWEAWRHHCQGRDLSDWVDGCDF"}, "B2": {"name": "SLLPI (Homo sapiens), Q8IXA5 (protein)", "chain": "MVSALRGAPLIRVHSSPVSSPSVSGPRRLVSCLSSQSSALSQSGGGSTSAAGIEARSRALRRRWCPAGIMLLALVCLLSCLLPSSEAKLYGRCELARVLHDFGLDGYRGYSLADWVCLAYFTSGFNAAALDYEADGSTNNGIFQINSRRWCSNLTPNVPNVCRMYCSDLLNPNLKDTVICAMKITQEPQGLGYWEAWRHHCQGKDLTEWVDGCDF"}}, "experiment_in_all_cases": "glycan array binding signal (z-score within array); higher = stronger binding", "settings_in_all_cases": "glycan notation: IUPAC condensed, linker removed", "key": {"[1]": {"biological_target": "Fuc(a1-2)Gal(b1-3)GalNAc(b1-3)Gal", "how_it_was_run": "(§1)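 Negative Z-scores can be read as non-binding. The Z-score is calculated within each array and then averaged across arrays of one protein sequence at different concentrations or buffers and across linkers. Arrays, 3228 in all, were curated from the Consortium for Functional Glycomics database and kept only where the protein sequence was available.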"}, "Fuc(a1-2)Gal(b1-4)GlcNAc": {"biological_target": "Fuc(a1-2)Gal(b1-4)GlcNAc", "how_it_was_run": "as §1"}, "[2]": {"biological_target": "Fuc(a1-2)Gal(b1-4)GlcNAc(b1-3)Gal(b1-4)GlcNAc", "how_it_was_run": "as §1"}, "[3]": {"biological_target": "Fuc(a1-2)Gal(b1-4)GlcNAc6S", "how_it_was_run": "as §1"}, "[4]": {"biological_target": "Fuc(a1-2)[Gal(a1-3)]Gal(b1-3)GlcNAc", "how_it_was_run": "as §1"}, "[5]": {"biological_target": "Fuc(a1-3)[Gal3S(b1-4)]GlcNAc6S", "how_it_was_run": "as §1"}, "Gal(b1-2)Gal": {"biological_target": "Gal(b1-2)Gal", "how_it_was_run": "as §1"}, "[6]": {"biological_target": "Gal(b1-3)GlcNAc(b1-2)Man(a1-3)[Gal(b1-3)GlcNAc(b1-2)Man(a1-6)]Man(b1-4)GlcNAc(b1-4)GlcNAc", "how_it_was_run": "as §1"}, "[7]": {"biological_target": "Gal(b1-3)[Fuc(a1-4)]GlcNAc(b1-3)Gal(b1-4)[Fuc(a1-3)]GlcNAc", "how_it_was_run": "as §1"}, "[8]": {"biological_target": "Gal(b1-4)GlcNAc(b1-3)[GlcNAc(b1-6)]Gal(b1-4)GlcNAc", "how_it_was_run": "as §1"}, "Gal3S(b1-3)GlcNAc": {"biological_target": "Gal3S(b1-3)GlcNAc", "how_it_was_run": "as §1"}, "Gal3S(b1-4)Glc6S": {"biological_target": "Gal3S(b1-4)Glc6S", "how_it_was_run": "as §1"}, "[9]": {"biological_target": "Gal3S(b1-4)[Fuc(a1-3)]Glc", "how_it_was_run": "as §1"}, "[10]": {"biological_target": "GlcNAc(b1-3)Gal(b1-3)GalNAc", "how_it_was_run": "as §1"}, "[11]": {"biological_target": "GlcNAc(b1-4)GlcNAc(b1-4)GlcNAc", "how_it_was_run": "as §1"}, "[12]": {"biological_target": "GlcNAc(b1-4)GlcNAc(b1-4)GlcNAc(b1-4)GlcNAc(b1-4)GlcNAc", "how_it_was_run": "as §1"}, "[13]": {"biological_target": "Man(a1-2)Man(a1-2)Man(a1-3)Man", "how_it_was_run": "as §1"}, "[14]": {"biological_target": "Man(a1-2)Man(a1-3)[Man(a1-2)Man(a1-6)]Man(a1-6)[Man(a1-2)Man(a1-2)Man(a1-3)]Man(b1-4)GlcNAc(b1-4)GlcNAc", "how_it_was_run": "as §1"}, "[15]": {"biological_target": "Man(a1-2)Man(a1-3)[Man(a1-6)]Man(a1-6)[Man(a1-2)Man(a1-3)]Man(b1-4)GlcNAc(b1-4)GlcNAc", "how_it_was_run": "as §1"}, "[16]": {"biological_target": "Neu5Ac(a2-3)Gal(b1-4)[Fuc(a1-3)]GlcNAc(b1-6)[Gal(b1-3)]GalNAc", "how_it_was_run": "as §1"}, "[17]": {"biological_target": "Neu5Ac(a2-6)Gal(b1-4)GlcNAc6S", "how_it_was_run": "as §1"}, "Fuc(a1-2)Gal(b1-3)GlcNAc": {"biological_target": "Fuc(a1-2)Gal(b1-3)GlcNAc", "how_it_was_run": "as §1"}, "Fuc(a1-2)Gal(b1-4)Glc": {"biological_target": "Fuc(a1-2)Gal(b1-4)Glc", "how_it_was_run": "as §1"}, "[18]": {"biological_target": "Fuc(a1-2)Gal6S(b1-4)GlcNAc", "how_it_was_run": "as §1"}, "Fuc(b1-3)GlcNAc": {"biological_target": "Fuc(b1-3)GlcNAc", "how_it_was_run": "as §1"}, "[19]": {"biological_target": "Gal(a1-3)[Gal(a1-4)]Gal(b1-4)GlcNAc", "how_it_was_run": "as §1"}, "[20]": {"biological_target": "Gal(b1-3)GalNAc(b1-4)Gal(b1-4)Glc", "how_it_was_run": "as §1"}, "[21]": {"biological_target": "Gal(b1-3)GlcNAc(b1-3)Gal(b1-4)Glc", "how_it_was_run": "as §1"}, "[22]": {"biological_target": "Gal(b1-4)GalNAc(a1-3)[Fuc(a1-2)]Gal(b1-4)GlcNAc", "how_it_was_run": "as §1"}, "[23]": {"biological_target": "Gal(b1-4)GlcNAc(b1-3)Gal(b1-3)GlcNAc", "how_it_was_run": "as §1"}, "[24]": {"biological_target": "Gal3S(b1-3)[Fuc(a1-4)]GlcNAc", "how_it_was_run": "as §1"}, "Gal6S(b1-4)Glc6S": {"biological_target": "Gal6S(b1-4)Glc6S", "how_it_was_run": "as §1"}, "GalNAc(a1-3)Gal": {"biological_target": "GalNAc(a1-3)Gal", "how_it_was_run": "as §1"}, "GlcA(b1-3)GlcNAc": {"biological_target": "GlcA(b1-3)GlcNAc", "how_it_was_run": "as §1"}, "GlcA(b1-6)Gal": {"biological_target": "GlcA(b1-6)Gal", "how_it_was_run": "as §1"}, "[25]": {"biological_target": "GlcNAc(b1-2)Gal(b1-3)GalNAc", "how_it_was_run": "as §1"}, "GlcNAc(b1-3)Gal": {"biological_target": "GlcNAc(b1-3)Gal", "how_it_was_run": "as §1"}, "GlcNAc(b1-3)Gal(b1-4)Glc": {"biological_target": "GlcNAc(b1-3)Gal(b1-4)Glc", "how_it_was_run": "as §1"}, "[26]": {"biological_target": "Man(a1-3)[Man(a1-6)]Man(a1-6)[Man(a1-2)Man(a1-3)]Man(b1-4)GlcNAc(b1-4)GlcNAc", "how_it_was_run": "as §1"}, "[27]": {"biological_target": "Neu5Ac(a2-3)Gal(b1-4)GlcNAc(b1-2)Man(a1-3)[GlcNAc(b1-2)Man(b1-4)GlcNAc(b1-2)Man(a1-6)]Man(b1-4)GlcNAc(b1-4)GlcNAc", "how_it_was_run": "as §1"}, "[28]": {"biological_target": "Neu5Ac(a2-3)Gal(b1-4)[Fuc(a1-3)]GlcNAc(b1-3)Gal(b1-4)GlcNAc", "how_it_was_run": "as §1"}, "[29]": {"biological_target": "Neu5Ac(a2-3)Gal(b1-4)[Fuc(a1-3)]GlcNAc(b1-3)Gal(b1-4)[Fuc(a1-3)]GlcNAc(b1-3)Gal(b1-4)[Fuc(a1-3)]GlcNAc", "how_it_was_run": "as §1"}, "[30]": {"biological_target": "Neu5Gc(a2-3)Gal(b1-4)GlcNAc", "how_it_was_run": "as §1"}, "[31]": {"biological_target": "Neu5Gc(a2-6)Gal(b1-4)GlcNAc", "how_it_was_run": "as §1"}}, "note": "Shown is part of a subset that was picked to be rich in the strongest signals."}
{"binder": "B1", "values": [{"measurement": "glycan array binding signal (z-score)", "setting": "[1]", "result": 0.084}, {"measurement": "glycan array binding signal (z-score)", "setting": "Fuc(a1-2)Gal(b1-4)GlcNAc", "result": -0.019}, {"measurement": "glycan array binding signal (z-score)", "setting": "[2]", "result": -0.448}, {"measurement": "glycan array binding signal (z-score)", "setting": "[3]", "result": 0.445}, {"measurement": "glycan array binding signal (z-score)", "setting": "[4]", "result": -0.779}, {"measurement": "glycan array binding signal (z-score)", "setting": "[5]", "result": 3.34}, {"measurement": "glycan array binding signal (z-score)", "setting": "Gal(b1-2)Gal", "result": 0.362}, {"measurement": "glycan array binding signal (z-score)", "setting": "[6]", "result": -0.288}, {"measurement": "glycan array binding signal (z-score)", "setting": "[7]", "result": -0.236}, {"measurement": "glycan array binding signal (z-score)", "setting": "[8]", "result": -0.03}, {"measurement": "glycan array binding signal (z-score)", "setting": "Gal3S(b1-3)GlcNAc", "result": 3.28}, {"measurement": "glycan array binding signal (z-score)", "setting": "Gal3S(b1-4)Glc6S", "result": 3.45}, {"measurement": "glycan array binding signal (z-score)", "setting": "[9]", "result": 1.15}, {"measurement": "glycan array binding signal (z-score)", "setting": "[10]", "result": 3.21}, {"measurement": "glycan array binding signal (z-score)", "setting": "[11]", "result": 1.92}, {"measurement": "glycan array binding signal (z-score)", "setting": "[12]", "result": -0.401}, {"measurement": "glycan array binding signal (z-score)", "setting": "[13]", "result": -0.502}, {"measurement": "glycan array binding signal (z-score)", "setting": "[14]", "result": -0.652}, {"measurement": "glycan array binding signal (z-score)", "setting": "[15]", "result": 0.317}, {"measurement": "glycan array binding signal (z-score)", "setting": "[16]", "result": -0.335}, {"measurement": "glycan array binding signal (z-score)", "setting": "[17]", "result": 3.29}]}
{"binder": "B2", "values": [{"measurement": "glycan array binding signal (z-score)", "setting": "[1]", "result": 1.93}, {"measurement": "glycan array binding signal (z-score)", "setting": "Fuc(a1-2)Gal(b1-3)GlcNAc", "result": -0.188}, {"measurement": "glycan array binding signal (z-score)", "setting": "Fuc(a1-2)Gal(b1-4)Glc", "result": 0.145}, {"measurement": "glycan array binding signal (z-score)", "setting": "[2]", "result": 0.263}, {"measurement": "glycan array binding signal (z-score)", "setting": "[18]", "result": 0.21}, {"measurement": "glycan array binding signal (z-score)", "setting": "Fuc(b1-3)GlcNAc", "result": -0.512}, {"measurement": "glycan array binding signal (z-score)", "setting": "[19]", "result": 0.947}, {"measurement": "glycan array binding signal (z-score)", "setting": "[20]", "result": -0.063}, {"measurement": "glycan array binding signal (z-score)", "setting": "[6]", "result": 0.777}, {"measurement": "glycan array binding signal (z-score)", "setting": "[21]", "result": 0.044}, {"measurement": "glycan array binding signal (z-score)", "setting": "[22]", "result": -0.332}, {"measurement": "glycan array binding signal (z-score)", "setting": "[23]", "result": -0.37}, {"measurement": "glycan array binding signal (z-score)", "setting": "[24]", "result": -0.205}, {"measurement": "glycan array binding signal (z-score)", "setting": "Gal6S(b1-4)Glc6S", "result": 1.85}, {"measurement": "glycan array binding signal (z-score)", "setting": "GalNAc(a1-3)Gal", "result": 1.65}, {"measurement": "glycan array binding signal (z-score)", "setting": "GlcA(b1-3)GlcNAc", "result": 0.16}, {"measurement": "glycan array binding signal (z-score)", "setting": "GlcA(b1-6)Gal", "result": -0.073}, {"measurement": "glycan array binding signal (z-score)", "setting": "[25]", "result": -0.634}, {"measurement": "glycan array binding signal (z-score)", "setting": "GlcNAc(b1-3)Gal", "result": 0.2}, {"measurement": "glycan array binding signal (z-score)", "setting": "GlcNAc(b1-3)Gal(b1-4)Glc", "result": 0.579}, {"measurement": "glycan array binding signal (z-score)", "setting": "[13]", "result": 3.65}, {"measurement": "glycan array binding signal (z-score)", "setting": "[26]", "result": 1.02}, {"measurement": "glycan array binding signal (z-score)", "setting": "[27]", "result": 4.44}, {"measurement": "glycan array binding signal (z-score)", "setting": "[28]", "result": 0.654}, {"measurement": "glycan array binding signal (z-score)", "setting": "[29]", "result": 0.311}, {"measurement": "glycan array binding signal (z-score)", "setting": "[30]", "result": -0.286}, {"measurement": "glycan array binding signal (z-score)", "setting": "[31]", "result": -0.251}]}
